Holding throughout (assay): PBM binding z-score (relative to random genomic background probes); higher = stronger binding; sequences stand for … in GC…GCGATTGACAGCGTAGAATGAAGG
Test [1] deals with FXR:RXRa (NR concentration 270 nM, RXRa partner concentration 90 nM). A digest of the protocol: (§1)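 Custom Agilent 4×180K protein-binding microarrays carried double-stranded probes, each with a 34-nt variable region. These regions held direct-repeat seeds, single-nucleotide variants, half-site ablations and random human genomic background sequences. Ligand-free nuclear receptor dimers were incubated on the arrays for 1 h, antibodies against each partner (one per run) detected binding, and scanned fluorescence was regression-normalized. Binding z-scores take the random background probes as reference.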

For test [2], the system named is LXRa:RXRa (NR concentration 270 nM, RXRa partner concentration 90 nM). A digest of the protocol: as §1
The subject of test [3] is LXRa homodimer (NR concentration 270 nM). Summed up:
as §1

Test [4] has as its system LXRb:RXRa (NR concentration 270 nM, RXRa partner concentration 90 nM). A digest of the protocol:
as §1

The subject of test [5] is LXRb homodimer (NR concentration 270 nM). A digest of the protocol:
as §1

Test [6] has as its system PPARa:RXRa (NR concentration 270 nM, RXRa partner concentration 90 nM). Summed up:
as §1

Test [7] concerns PPARg:RXRa (NR concentration 180 nM, RXRa partner concentration 90 nM). A digest of the protocol:
as §1

The subject of test [8] is PPARg:RXRa 270nM:90nM, anti-RXR (NR concentration 270 nM, RXRa partner concentration 90 nM). Summed up:
as §1

The subject of test [9] is PPARg:RXRa 30nM:10nM, anti-RXR (NR concentration 30 nM, RXRa partner concentration 10 nM). Summed up: as §1
The subject of test [10] is PPARg:RXRa 90nM:30nM, anti-RXR (NR concentration 90 nM, RXRa partner concentration 30 nM). Summed up: as §1
The test system of test [11] is PPARg:RXRa DBDmut IVT, anti-RXR (DBD mutation: RXRa K156A/R161A, NR concentration 270 nM, RXRa partner concentration 90 nM). A digest of the protocol: as §1
Test [12] relates to PPARg:RXRa IVT, anti-PPARg (NR concentration 270 nM, RXRa partner concentration 90 nM). A digest of the protocol:
as §1

The subject of test [13] is PPARg DBDmut:RXRa IVT, anti-PPARg (DBD mutation: PPARg1 K132A/R137A, NR concentration 270 nM, RXRa partner concentration 90 nM). Summed up:
as §1

For test [14], the system named is PPARg DBDmut IVT, anti-PPARg (DBD mutation: PPARg1 K132A/R137A, NR concentration 270 nM). Summed up:
as §1

Test [15] deals with PPARg homodimer (NR concentration 180 nM). Summed up:
as §1

The subject of test [16] is PXR:RXRa (NR concentration 270 nM, RXRa partner concentration 90 nM). A digest of the protocol:
as §1

The subject of test [17] is PXR homodimer (NR concentration 270 nM). Summed up:
as §1

In test [18] the test system is RARa:RXR (NR concentration 270 nM, RXRa partner concentration 90 nM). Summed up:
as §1

The test system of test [19] is RARa homodimer (NR concentration 270 nM). Summed up: as §1
Test [20] relates to RARb:RXRa (NR concentration 270 nM, RXRa partner concentration 90 nM). A digest of the protocol: as §1

Turning to TTACCAATGTGAAAGGTCGTTGATGCACGCCTTG, the PBM binding z-score stood at 1.7 in [1]; 2.12 in test [2]; 0.874 in test [3]; 1.91 in test [4]; 0.227 in test [5]; 3.26 in [6]. The PBM binding z-score in test [7] is 4.36; in [8], 5.96; in [9] it was 3.68; in test [10], 6.14; in test [11], 0.0484; in test [12], 2.32. Besides, the PBM binding z-score in test [13] turned out to be 0.0698; in test [14], 0.235; in test [15], 1.33; in [16], 2.76; in [17], 0.663; in test [18], 3.27. For the same sequence, the figures for the PBM binding z-score in [19] and in test [20] were 0.219 and 1.74, respectively.
For the sequence TCGAGTAGGTTACCAATGGGGCATTAAGCTTTCT, the PBM binding z-score in test [1] was -0.382; in test [2], 1.24; in [3], -0.459; in test [4] it was 0.663; in test [5], -1.11; in test [6], 0.96. For the same sequence, the PBM binding z-score was 0.247 in test [7]; 1.17 in test [8]; 1.39 in test [9]; 1.18 in [10]; 2.97 in [11]; 2.74 in test [12]. Also, the PBM binding z-score in [13] is -0.388; in [14], -0.404; in test [15], -0.656; in test [16] it was -0.325; in [17], -1.08; in test [18], 0.0202. Moreover, the PBM binding z-score in test [19] is -1.28; in test [20], 0.864.
Turning to CGAACGAGGGCATGATTTGATAGCAAATGCCGAT, the PBM binding z-score was 0.047 in test [1]; -0.148 in test [2]; -0.301 in test [3]; -0.0288 in test [4]; -0.66 in test [5]; 0.783 in test [6]. Besides, the PBM binding z-score in test [7] came to 0.992; in test [8], 0.441; in test [9] it was 0.141; in test [10] it was 0.0789; in test [11], 2.59; in test [12], 1.81. Also, the PBM binding z-score in test [13] was -0.0165; in test [14], -0.269; in [15] it was -0.834; in test [16], 0.0992; in [17], -0.377; in test [18], 0.0639. Moreover, the PBM binding z-score in test [19] is -0.507; in test [20] it was 1.78.
TGACCAAGGTGAAAGGTCGTTGATGCACGCCTTG: the PBM binding z-score is 3.6 in test [1]; 2.98 in test [2]; 0.293 in [3]; 2.62 in test [4]; -0.814 in [5]; 5.24 in test [6]. Further, the PBM binding z-score was found to be 8.5 in test [7]; 7.41 in test [8]; 6.27 in test [9]; 7.51 in [10]; 2.01 in test [11]; 4.8 in test [12]. Moreover, the PBM binding z-score in test [13] is 0.518; in test [14] it was -0.282; in test [15], 1.58; in [16], 3.75; in test [17] it was -0.00693; in test [18], 5.22. Also, the PBM binding z-score is -0.166 in test [19] and 3.03 in test [20].
As for ATATGTAGGCTAGCTGGGGTCATTCAGACTAGGC, the PBM binding z-score in [1] is 3.46; in test [2], 3.2; in [3] it was 1.14; in [4], 3.49; in test [5], -0.151; in test [6], 4.32. Also, the PBM binding z-score in test [7] was found to be 3.2; in test [8] it was 3.64; in test [9], 1.1; in test [10], 2.83; in test [11], 4.55; in [12] it was 3.66. In addition, the PBM binding z-score in test [13] was 1.11; in test [14], 0.266; in [15] it was 1.81; in test [16] it was 5.32; in [17], 2.19; in [18], 5.28. Further, the PBM binding z-score turned out to be 0.344 in test [19] and 2.28 in test [20].
With TCTTGTAGATCAACAGGAGGTTAGGAAAGATCGA, the PBM binding z-score in test [1] is -0.355; in test [2] it was -0.0525; in test [3] it was -0.326; in test [4] it was 0.179; in [5] it was -0.324; in test [6] it was 0.641. Besides, the PBM binding z-score in test [7] is -0.123; in [8], 1.06; in [9], 2.59; in [10], 1.79; in test [11], 1.53; in test [12], 0.599. Moreover, the PBM binding z-score in test [13] is 0.272; in test [14], 0.48; in test [15], -0.426; in [16], 0.183; in test [17], -0.275; in [18] it was 0.125. For the same sequence, the figures for the PBM binding z-score in test [19] and in test [20] were 0.162 and 0.117, respectively.

Values taken from the supplement of paper PMC6555819.
